Here are results for 32 molecules from the supplement of paper PMC10811239.

For the test, the system named is LEGO organoid PTN (PTEN-/-; TP53-/-; NF1-/-). Nature of the test: bioluminescence (viable cell) signal fold change after vs before treatment, normalised to DMSO (ratio); higher = more tumour cell growth / less inhibition. To be noted: 10 µM; treatment time 6 days. As for the experimental part: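 Luc2-labelled iPSC-derived glioblastoma-like organoids (LEGOs, genotypes PT = PTEN-/-;TP53-/-, PTCC = plus CDKN2A/B-/-, PTN = plus NF1-/-) were treated with 10 uM drug for 6 days (applied every other day) at 37 C. Bioluminescence imaging was done before treatment and 2 days after the last dose. BLI signals were normalised to the DMSO control on the same day and then to the pre-treatment signal (N=3).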
With `C[C@@H]1O[C@]2(CS1)CN1CCC2CC1.C[C@@H]1O[C@]2(CS1)CN1CCC2CC1.Cl.Cl.O` [Cevimeline hydrochloride hemihydrate], the bioluminescence turned out to be 0.522.
On to `NCC[C@H](O)C(=O)N[C@@H]1C[C@H](N)[C@@H](O[C@H]2O[C@H](CN)[C@@H](O)[C@H](O)[C@H]2O)[C@H](O)[C@H]1O[C@H]1O[C@H](CO)[C@@H](O)[C@H](N)[C@H]1O.O=S(=O)(O)O.O=S(=O)(O)O` [Amikacin disulfate], for which the bioluminescence worked out at 0.614.
On to `CCc1cc(/C(C)=N/OCc2ccc(C3CCCCC3)c(C(F)(F)F)c2)ccc1CN1CC(C(=O)O)C1` [Siponimod], for which the bioluminescence amounted to 0.811.
The value for `COC(c1ccccc1)(c1ccccc1)[C@H](Oc1nc(C)cc(C)n1)C(=O)O` [Ambrisentan] was 1.08; that for `OC[C@H]1O[C@@H](n2cnc3c2NC=NC[C@H]3O)C[C@@H]1O` [Pentostatin] was 1.59.
In the case of `CCOc1nc2cccc(C(=O)O)c2n1Cc1ccc(-c2ccccc2-c2nn[nH]n2)cc1` [Candesartan], the bioluminescence was 2.99.
Consider `Cc1ccnc2c1NC(=O)c1cccnc1N2C1CC1` [Nevirapine], for which the bioluminescence was found to be 1.73.
Take `Nc1nc2ccc(OC(F)(F)F)cc2s1` [Riluzole]: the bioluminescence worked out at 1.01.
Turning to `CS(=O)(=O)c1cccc(C[C@H](NC(=O)c2c(Cl)cc3c(c2Cl)CCN(C(=O)c2ccc4ccoc4c2)C3)C(=O)O)c1` [Lifitegrast], the bioluminescence amounted to 0.439.
For `CN(CCOc1ccc(CC2SC(=O)NC2=O)cc1)c1ccccn1` (configuration not stated) [Rosiglitazone], the bioluminescence was determined as 1.22.
For `Cc1cccc(N(C)C(=S)Oc2ccc3ccccc3c2)c1` [Tolnaftate], the bioluminescence was 1.31.
Turning to `COc1cc2c(Nc3ccc(Br)cc3F)ncnc2cc1OCC1CCN(C)CC1` [Vandetanib], the bioluminescence was determined as 0.168.
The value for `CC1COc2c(N3CCN(C)CC3)c(F)cc3c(=O)c(C(=O)O)cn1c23` (configuration not stated) [Ofloxacin] was 1.19; that for `CCc1cc(C(N)=S)ccn1` [Ethinamide] was 1.99; that for `CN(C)C(=N)NC(=N)N.Cl` [Metformin hydrochloride] was 1.35.
`CCCN(CCC)CCc1cccc2c1CC(=O)N2.Cl` [Ropinirole hydrochloride]: the bioluminescence was determined as 0.313.
With `CCC(C)(C)C(=O)O[C@H]1C[C@@H](C)C=C2C=C[C@H](C)[C@H](CC[C@@H]3C[C@@H](O)CC(=O)O3)[C@H]21` [Simvastatin], the bioluminescence worked out at 0.364.
Consider `N=C(N)NCCCC[C@@H]1NC(=O)CCSSC[C@@H](C(N)=O)NC(=O)[C@@H]2CCCN2C(=O)[C@H](Cc2c[nH]c3ccccc23)NC(=O)[C@H](CC(=O)O)NC(=O)CNC1=O` [Eptifibatide], for which the bioluminescence amounted to 0.917.
Next, `N[C@H](C(=O)O)[C@H](O)c1ccc(O)c(O)c1` [Droxidopa]: 3.13; `Nc1nc(NC2CC2)c2ncn([C@H]3C=C[C@@H](CO)C3)c2n1` [Abacavir]: 3.33; `CC(=O)N[C@@H](CS)C(=O)O` [Acetylcysteine]: 3.17.
Next, `CN(C)CCCN1c2ccccc2CCc2ccccc21.Cl` [Imipramine hydrochloride]: 0.961.
As to `CCc1c(C)[nH]c2c1C(=O)C(CN1CCOCC1)CC2.Cl` (configuration not stated) [Molindone hydrochloride], the bioluminescence stood at 1.2.
The value for `O=C([O-])Cc1ccccc1Nc1c(Cl)cccc1Cl.[Na+]` [Diclofenac sodium] was 1.75; that for `O=C(CCCCCCC(=O)Nc1ccccc1)NO` [Vorinostat] was 0.384.
Next, `CCN(CC)CC#CCOC(=O)C(O)(c1ccccc1)C1CCCCC1` (configuration not stated) [Oxybutynin]: 1.53.
In the case of `Nc1cccc2c1CN(C1CCC(=O)NC1=O)C2=O` (configuration not stated) [Lenalidomide], the bioluminescence is 3.63.
The value for `Cl.NCC(=O)CCC(=O)O` [5-Aminolevulinic acid hydrochloride] was 1.19; that for `O=C(O)c1cc(/N=N/c2ccc(S(=O)(=O)Nc3ccccn3)cc2)ccc1O` [Sulfasalazine] was 0.504; that for `CCCN(CCC)S(=O)(=O)c1ccc(C(=O)O)cc1` [Probenecid] was 1.62.
For the molecule `CNC(=O)c1cc(Oc2ccc(NC(=O)Nc3ccc(Cl)c(C(F)(F)F)c3)cc2)ccn1` [Sorafenib], the bioluminescence stood at 0.285.
The value for `CO[C@H]1/C=C/O[C@@]2(C)Oc3c(C)c(O)c4c(O)c(c(/C=N/N5CCN(C)CC5)c(O)c4c3C2=O)NC(=O)/C(C)=C\C=C\[C@H](C)[C@H](O)[C@@H](C)[C@@H](O)[C@@H](C)[C@H](OC(C)=O)[C@@H]1C` [Rifampicin] was 0.579.
